High-throughput results deposited in PubChem by National Center for Advancing Translational Sciences (NCATS).
Only some compounds are listed: those with a hit (about 1.4% of all), similar ones and a draw of the others.
ASM inhibitor: blocks human secretory acid sphingomyelinase. P17405. placental ASM, HMU-PC fluorogenic substrate, 60 min. Potency, µM (highest dose often 57.5 µM), for inactives: top-dose activity change, negative = inhibition, most hits filed as inhibitors. hit rate 0.006% among 340,000. AID 504937; note: potency is the fitted concentration of half-maximal effect
Target sequence (P17405 47-631 limits assumed): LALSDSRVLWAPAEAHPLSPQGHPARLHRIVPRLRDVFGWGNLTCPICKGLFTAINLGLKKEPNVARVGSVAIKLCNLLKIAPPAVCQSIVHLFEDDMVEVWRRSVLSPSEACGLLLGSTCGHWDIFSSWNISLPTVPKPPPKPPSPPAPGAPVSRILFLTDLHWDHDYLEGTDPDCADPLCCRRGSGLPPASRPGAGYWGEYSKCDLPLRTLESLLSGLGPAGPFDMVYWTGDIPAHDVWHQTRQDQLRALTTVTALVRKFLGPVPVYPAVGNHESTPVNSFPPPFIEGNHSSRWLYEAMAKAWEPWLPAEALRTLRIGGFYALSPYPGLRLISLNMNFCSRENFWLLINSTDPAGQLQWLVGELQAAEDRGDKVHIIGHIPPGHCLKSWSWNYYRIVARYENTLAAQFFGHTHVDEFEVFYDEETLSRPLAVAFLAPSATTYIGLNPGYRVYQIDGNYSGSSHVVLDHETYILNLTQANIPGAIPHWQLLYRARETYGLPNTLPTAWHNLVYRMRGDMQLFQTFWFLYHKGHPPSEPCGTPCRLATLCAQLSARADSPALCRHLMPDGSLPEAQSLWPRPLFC
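Human placenta-derived ASM enzyme was preincubated with compound for 10 minutes at room temperature, then given fluorogenic substrate HMU-PC0 (9 uM final) for 60 minutes at 37 °C; a pH 10 stop preceded fluorescence reading at Ex 386/Em 447 nm.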
Mm-Cpn inhibitor: inhibitors of Methanococcus maripaludis chaperonin TRiC (MmCpn); purified Mm-Cpn ATPase, ADP Transcreener TR-FRET; Potency, µM (series often up to 76.9 µM), for the others: at the top dose activity, negative = inhibition, usual class: inhibitors; hit rate 0.031% among 330,000; note: potency is the fitted concentration of half-maximal effect; % is set by controls: 0 for no effect and ±100 for the full control effect; nearly all actives have a fitted effect of over 80% in size
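TR-FRET (320 nm excitation; 590 and 665 nm emission) reports ADP made from 10 uM ATP by 25 nM enzyme; compounds were preincubated 10 min, reaction run 30 min, both at 37°C.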
PINK1 expr mod: PINK1 expression modulation; Potency, µM (titrated, usually from 76.6 µM), for the others: top-dose activation (PINK1 increase), most hits filed as activators; hit rate 0.2% among 410,000; PINK1 immunofluorescence, high-content cytometry, 24 h; active = well fitted activation curve with a large enough effect; inconclusive = small, poorly fitted or top-dose-only effect; cell line not stated here; note: potency is the fitted concentration of half-maximal effect; % of control where 0% means no effect; nearly all actives have a fitted effect of over 65% in size
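PINK1 protein level read as immunofluorescence by microplate cytometer in a fixed, stained stable cell line after 24 h exposure to five compound concentrations, with CCCP as control.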
p53 reactivation: mutant p53 re-activation in reporter cells; AID 504706; H1299 p53-A138V BP100-luciferase reporter, luminescence, 24 h; hit rate 0.063% among 320,000; Potency, µM (series often up to 92.2 µM), for the others: at the highest dose activity change, positive = activation, most hits filed as activators; note: potency is the fitted concentration of half-maximal effect; % of control where 0% means no effect; nearly all actives have a fitted effect of over 45% in size
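H1299 (p53-null), stable ts p53-A138V + BP100-Luc; 1000 cells/well, Opti-MEM/10% FBS; cpd 4 pt, 1:5; 24 h, 37 deg C, 5% CO2; detection reagent 10 min RT; luminescence.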
ALOX12 inh: inhibitors of human 12S-lipoxygenase ALOX12; Potency, µM (titrated, usually from 108 µM), for the others: top-dose activity change, negative = inhibition, most hits filed as inhibitors; purified 12hLO, xylenol orange hydroperoxide absorbance; P18054; hit rate 1.1% among 580,000; note: potency is the fitted concentration of half-maximal effect; % is set by controls: 0 for no effect and ±100 for the full control effect
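Purified human 12hLO (150 nM final) in 25 mM Hepes, 0.01% Triton X-100, pH 7.0 was preincubated 15 min at room temperature with compound. Then 40 uM arachidonic acid was added, 30 min. Hydroperoxide was read by Fe-XO absorbance ratio 573/405 nm.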
CCT modulator: cytosolic chaperonin activity modulation | purified chaperonin ATPase assay, HTRF ADP detection, 30 min | activity change, % (no concentration beside the values), hits read low | AID 651819 | hit rate 0.3% among 360,000; in the data active = activity change below about -30%; note: % is set by controls: 0 for no effect and ±100 for the full control effect
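TRiC at 40 or 20 nM final (batch-dependent) in 30 mM Tris pH 7.4, 100 mM KCl, 5 mM MgCl2, 1 mM DTT, with compound at single 76 uM and 10 uM ATP, 30 min at 37 deg C. ADP detected by HTRF Transcreener, 665/615 ratio.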
Numbers without * were called inactive; ? = inconclusive; nt = not tested or not shown; [ ] = remark or other dose. Unless noted, calls come from the whole dose curve; as a rule, active = well fitted curve in the direction sought with a large enough effect; inconclusive = small, poorly fitted or top-dose-only effect, or another doubt; inactive = no such curve, though single readings can be large; an effect the other way counts as inactive or inconclusive.

SMILES	ASM inhibitor	Mm-Cpn inhibitor	PINK1 expr mod	p53 reactivation	ALOX12 inh	CCT modulator
CC(=O)Nc1ccc(S(=O)(=O)N[C@H]2CO[C@H]3[C@@H]2OC[C@@H]3Nc2nccc(-c3cccs3)n2)cc1	nt	nt	nt	nt	25%	nt
O=C(CN1CCCCC1)Nc1oc2ccccc2c(=O)c1-c1ccccc1	nt	nt	nt	nt	50%	nt
CCOc1ccc(NC(=O)CN(C)C(=O)CCNC(=O)c2ccccc2Cl)cc1OCC	0%	-3%	0%	1%	-12%	-44*
CC(O)(P(=O)(O)O)P(=O)(O)O	14µM*	nt	1%	nt	?	-1
COc1ccc(CNC(=O)Nc2ccc(Br)c(C)c2)cn1	nt	nt	nt	nt	6%	nt
O=C1/C(=C/c2ccc([N+](=O)[O-])cc2)C=C(c2ccccc2)N1c1ccccc1	7%	-1%	-3%[38.3 µM]	-11%	-14%	0
CC(C)c1ccccc1NC(=O)c1ccccc1NC(=O)C1CCCCC1	-1%	-3%	5%	3%	-5%	-1
COc1ccc2[nH]cc(CCNc3cc(-c4ccccc4C)ncn3)c2c1	nt	nt	1%	nt	?	nt
CCC(NC(=S)NCc1ccc(F)cc1)c1ccc(C(C)C)cc1 (centres undefined)	-2%	1%	16µM*	8%	?	-1
Cc1ccc(NC(=O)c2cc3ccc(O)cc3oc2=O)cc1	nt	nt	nt	nt	22%	nt
Cc1ccc(NC(=O)CC(=O)c2ccc([N+](=O)[O-])cc2)cc1S(=O)(=O)Nc1cccc(Cl)c1	?	-6%	32µM*	1%	-11%	-1
CC(=O)C1=C(O)C(=O)N(c2ccc(Br)cn2)C1c1ccccc1[N+](=O)[O-] (centres undefined)	-3%	-2%	2%	-1%	?	0
Cc1nc2ccc(NC(=O)Cc3cccc(F)c3)cc2s1	5%	-2%	-1%	3%	4%	-1
C[S+](=O)([O-])N1CCCC2(C1)C(=NC1CCCC1)NC(=O)N2c1cc(F)cc(F)c1 (centres undefined)	nt	nt	nt	nt	89µM*	nt
COc1ccccc1CNC(=O)c1cc(-c2ccccc2C)nn1CC1CC(c2cccnc2)=NO1 (centres undefined)	-7%	1%	1%	-9%	-3%	-2
COc1ccccc1NC(=O)NNC(=O)COc1ccc2ccccc2c1	-3%	-1%	3%	-8%	5%	-1
CCn1c(CCCCc2n[nH]c(=S)n2CC)n[nH]c1=S	5%	3%	2%	-4%	-28%	-3
Cc1ccc(-n2c(-c3ccc(Cl)cc3)n[nH]c2=S)c(C)c1	-8%	-6%	2%	nt	?	0
CC(C)CCNC(=O)c1cn(CC(C)C)c(=O)c2c1c1ccccc1n2C	5%	0%	1%	-2%	0%	-41*
COCC(=O)N(C)[C@H]1C[C@H]2c3cc(-c4ccccc4)ccc3CCN2C(=O)[C@H]1[C@H](C)O	4%	nt	-1%	nt	4%	-2
C/C(CCc1ccccc1)=N\NC(=S)NCCc1ccccc1	-1%	0%	-1%	1%	40µM*	-2
CC(C)Cc1nnc(NC(=O)c2cccc(S(=O)(=O)N3CCN(C)CC3)c2)s1	1%	-2%	2%	2%	-11%	-1
Cc1ccc(S(=O)(=O)c2nc(-c3ccco3)oc2SCC(N)=O)cc1	1%	-2%	1%	-3%	?	3
CC(C)(C)OC(=O)N1Cc2ccccc2C[C@H]1C(=O)Nc1ccc2c(c1)OCCO2	nt	nt	nt	nt	-62%	nt
O=C(O)Cn1cc(C(=S)N2CCCCC2)c2ccccc21	2%	0%	2%	6%	40µM*	0
SMILES	ASM inhibitor	Mm-Cpn inhibitor	PINK1 expr mod	p53 reactivation	ALOX12 inh	CCT modulator
COc1cc(/C=C/C(=O)C2C(=O)C=C(C)OC2=O)cc(Cl)c1OC(F)F (centres undefined)	nt	nt	nt	nt	14µM*	nt
Cc1cc(Nc2cc(C)on2)n2ncnc2n1	1%	-3%	1%	5%	1.3µM*	-1
COC(=O)C1=C(C)N(Cc2ccccc2)C(=O)N[C@H]1c1ccc(Br)cc1	-8%	-2%	3%	-9%	11%	0
CC(=O)N1CCc2cc(NC(C)C(=O)Nc3ccccc3OC(F)F)ccc21 (centres undefined)	nt	nt	nt	nt	-26%	nt
Cc1cccc2sc(NNC(=O)c3cc(=O)c4ccccc4o3)nc12	-6%	4%	2%	24%	32µM*	-1
CN1CCN(c2cc(-c3ccc4ccccc4c3)nc3ccnn23)CC1	nt	nt	45µM*	nt	0%	-1
O=[N+]([O-])c1ccc(Cl)cc1CN1CCCCCC1	1%	-1%	6%	nt	5µM*	-3
OC[C@H]1OC([S-])[C@H](O)[C@@H](O)[C@H]1O.[Au+] (some centres undefined)	nt	nt	nt	nt	-1%	nt
CCCCCCCCS(=O)CCC(=O)O (centres undefined)	2%	-15%	1%	1%	25µM*	1
NC1=NC(=Nc2cccc(S(N)(=O)=O)c2)c2ccccc21	-2%	-11%	-1%	6%	14%	1
CN1CCc2nc3sc(C(=O)c4ccc(Cl)cc4)c(N)c3cc2C1	nt	nt	nt	nt	35µM*	nt
O=C(Nc1ccc2ccccc2c1)c1ccccc1O	-1%	0%	14µM*	37%	-7%	0
CCNc1c(NC(=O)Nc2ccc(CC)cc2)c(=O)oc2ccccc12	nt	nt	nt	nt	45µM*	nt
CN(C)CCCn1c(-c2ccc(COc3ccc(Br)cc3)o2)n[nH]c1=S	nt	nt	nt	nt	14µM*	nt
Cc1cc(C)c2nc(N3C(=O)C(O)=C(C(=O)c4ccco4)C3c3ccc(O)cc3)sc2c1 (centres undefined)	6%	1%	7%	-3%	25µM*	3
Cc1ccc(-c2ccc(/C=N/NC(N)=S)o2)cc1	41%	-1%	0%	?	45µM*	0
O=c1oc2ccccc2n1CCn1c2ccccc2c2nc3ccccc3nc21	17%	1%	7%	-10%	44%	-4
O=S(=O)(O)c1cc(O)c(N=Nc2ccc(O)cc2O)c2ccccc12	-8%	nt	-2%	nt	8.9µM*	0
CN(Cc1ccccc1)C(=O)C1CCN(Cc2cc3ccccc3n2Cc2ccccc2)CC1	nt	nt	5%	nt	45µM*	nt
CSc1nc(N)nc(SCC(=O)C23CC4CC(CC(C4)C2)C3)c1C#N	-9%	-4%	?	?	-8%	1
COc1cccc(C2CCCN2Cc2cc(=O)oc3cc(OC)ccc23)c1 (centres undefined)	nt	nt	nt	nt	45µM*	nt
CNC(=S)N/N=C(\C)c1cccc(C(F)(F)F)c1	-6%	1%	0%	-2%	22µM*	-2
O=C(Nc1cccc2ccccc12)O[C@@H]1CO[C@H]2[C@@H]1OC[C@@H]2NC(=S)Nc1cccc2ccccc12	nt	nt	nt	nt	50µM*	nt
COC1C(CO)OC(n2c3c(Cl)cccc3c3c4c(c5c6cccc(Cl)c6[nH]c5c32)C(=O)NC4=O)C(O)C1O (centres undefined)	-7%	nt	40µM*	nt	1%	-2
CCCNC(=O)C1CCN(C(=O)c2ccc(C(F)(F)F)cc2)CC1	nt	nt	nt	nt	4%	nt
COc1ccc(NC(=O)N2CC(C)OC(C)C2)cc1OC (centres undefined)	0%	-1%	3%[38.3 µM]	-4%	-24%	0
CC(C)Oc1ccc(C(=O)NC(=S)Nc2ccc(CN3CCOCC3)cc2)cc1	-1%	0%	4%	-4%	?	-3
O=C(Nc1cccc(OC(F)(F)F)c1)c1cc(-c2ccc[nH]2)n[nH]1	nt	nt	nt	nt	14µM*	nt
